Most compounds without a hit are left out; they make up all but 7.9% or so of the library.
HT1080 IDH1KD tx: toxicity to HT-1080 IDH1 knockdown cells (counter line); 360,000 compounds, 2% hits; HT-1080 IDH1 knockdown viability, ATP luminescence, 48 h; Potency, µM (series often up to 46.1 µM), inactives show at the highest dose activity, negative = toxicity, actives largely listed as cytotoxic;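 note: 0% = DMSO wells and -100% = cell-free medium wells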
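Luminescent ATP read-out (CellTiter-Glo, 10 min at room temperature) after 48 h compound exposure at 37 °C gave viability of IDH1-knockdown HT-1080 cells. Activity was normalised to DMSO and cell-free wells, then fitted as concentration-response curves.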
MCF10A rerep: DNA re-replication induction in MCF 10a cells; MCF 10A DNA re-replication, Hoechst nuclear intensity, 48 h; Potency, µM (titrated, usually from 46.1 µM), without a hit: at the highest dose activity, positive = re-replication, most hits filed as activators; 350,000 compounds, 2.9% hits; AID 624296; note: % of control where 0% means no effect; nearly all actives have a fitted effect of over 50% in size
KB-V1 MDR tox: kills drug-selected multidrug resistant KB-V1 cells; KB-V1 MDR cells viability, CellTiter-Glo, 72 h; Potency, µM (doses to about 46.1 µM), most hits filed as cytotoxic; 400,000 compounds, 3.4% hits; AID 1347076; note: % is set by controls: 0 for no effect and ±100 for the full control effect; nearly all actives have a fitted effect of over 60% in size
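Compound-treated KB-V1 multidrug-resistant cells, 72 h, 37 degrees C; viability by CellTiter-Glo. Fitted qHTS curves give the values.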
SW480 rereplic: DNA re-replication induction in SW480 cells; 340,000 compounds, 1.8% hits; Potency, µM (titrated, usually from 46.1 µM), for the others: top-dose re-replication activation, usual class: activators; AID 624297; SW480 DNA re-replication, Hoechst DNA content imaging, 48 h; note: % of control where 0% means no effect; nearly all actives have a fitted effect of over 55% in size
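Compounds, transferred as 23 nL by pin tool, were incubated with cells for 48 hr; DNA content per nucleus was then quantified by Hoechst staining and fluorescence plate imaging.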
HT1080-NT tox: kills 2HG-producing HT-1080-NT fibrosarcoma cells; HT-1080-NT fibrosarcoma viability, CellTiter-Glo ATP luminescence, 48 h; Potency, µM (titrated, usually from 46.1 µM), without a hit: at the top dose activity, negative = less viability, usual class: cytotoxic; 360,000 compounds, 1.6% hits;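 note: NT is the 2HG producing partner of a matched IDH1 knockdown line; 0% = DMSO-treated cells and -100% = media-only wells without cells; nearly all actives have a fitted effect of over 55% in size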
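Compounds were tested in concentration-response format on HT-1080-NT cells for 48 hours at 37 degrees C. Cell viability came from CellTiter-Glo luminescence; curves were classified by r2, response magnitude and activity.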
KB-3-1 tox: kills parental KB-3-1 adenocarcinoma cells | KB-3-1 viability, CellTiter-Glo ATP luminescence, 72 h | Potency, µM (doses to about 46.1 µM), hits mostly cytotoxic | 400,000 compounds, 1.4% hits | AID 1347075; note: % is set by controls: 0 for no effect and ±100 for the full control effect; nearly all actives have a fitted effect of over 60% in size
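KB-3-1 parental drug-naive adenocarcinoma cells in DMEM/10% FBS, incubated 72 h at 37 C with pin-transferred compounds across a concentration series. Viability by CellTiter-Glo luminescence; concentration-response curves fitted after normalization.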
Starred values were filed as active, the others as inactive; i = inactive; ? = inconclusive; · = no result shown; [ ] = another dose, or the depositor's remark. Calls come from the whole dose curve; as a rule, active = well fitted curve in the direction sought with a large enough effect; inconclusive = small, poorly fitted or top-dose-only effect, or another doubt; inactive = no such curve, though single readings can be large; an effect the other way counts as inactive or inconclusive. Potency is the fitted concentration of half-maximal effect.

SMILES	HT1080 IDH1KD tx	MCF10A rerep	KB-V1 MDR tox	SW480 rereplic	HT1080-NT tox	KB-3-1 tox
C=CCn1c(SC(F)F)nc2scc(-c3ccco3)c2c1=O	?	2.9µM*	i	20%	-7%	i
CCOC(=O)/C=c1\s/c(=C\c2c(OCC)ccc3ccccc23)c(=O)n1CC(=O)NCC1CCCO1 (configuration not stated)	?	?	?	23%	-19%	?
CC(C)CC(=O)/C=C/n1c(=S)oc2ccccc21	?	3.7µM*	?	8.2µM*	-11%	?
CCOc1ccccc1CNC(=O)CCc1c(C)nn(-c2ccc(N3CCOCC3)nn2)c1C	·	·	i	·	·	i
COc1ccc(N2CCN(C(c3cccc(OC)c3OC)c3nnnn3C3CCCC3)CC2)cc1 (configuration not stated)	-17%	?	i	13µM*	-17%	i
CC(C)OCCCn1c(SC(C)C(=O)NC2CC2)nc2ccccc2c1=O (configuration not stated)	-1%	3%	?	-6%	0%	i
C[C@]12CS(=O)(=O)C[C@H]1SC(=S)N2c1ccccc1	-3%	?	i	3%	-6%	i
CC(=O)Nc1c(Cl)c(Cl)c2c(c1Cl)C(=O)c1cc(Cl)ccc1-2	16%	0%	15µM*	-1%	3%	21µM*
Cc1ccc(CN2CCC(Oc3cccc(C(=O)N(C)CCN(C)C)c3)CC2)cc1C	21µM*	17%	i	6%	?	i
OCCNCc1cc(Br)ccc1OCc1ccc(Cl)cc1Cl	?	?	15µM*	?	23µM*	?
C[C@@H]1COC(=O)[C@H](NC(=O)OCC2c3ccccc3-c3ccccc32)C/C=C\C[C@@H](CC(=O)N(CCO)Cc2ccccc2)C(=O)N1	10%	1%	i	1%	9%	i
COC(=O)c1cc(=O)n(Cc2ccc(OC)c(OC)c2)c(=Nc2ccc(F)cc2)s1	-16%	?	?	2%	?	21µM*
Cc1ccccc1N(CC(=O)N/N=C/c1ccc(Cl)cc1)C(=O)c1ccccc1	-22%	26µM*	21µM*	?	-7%	?
COC(=O)c1ccccc1OC(=O)c1cc[n+]([O-])cc1	20%	9%	i	6%	18%	i
CN1CCN(c2nc3c(c(=O)[nH]c(=O)n3C)n2CCSc2nnnn2-c2ccccc2)CC1	1%	-1%	i	5%	1%	i
CCNC(=O)N1CCCC(C(=O)c2ccc(C(F)(F)F)cc2)C1 (configuration not stated)	7%	-4%	i	?	1%	i
Cc1cc(N2CCOCC2)ccc1/C=C1\NC(=O)N(Cc2ccccc2)C1=O	3%	?	i	-13%	-1%	i
CC(=O)c1cnc(N2CCCCC2)nc1C	0%	1%	i	-3%	-2%	i
COc1ccc(NC(=O)/C=C/c2ccc(OC(F)F)cc2)cn1	?	21µM*	i	?	-13%	i
O=S(=O)(c1cccc(Cl)c1)N1CCC(c2nc3ccccc3[nH]2)CC1	-7%	8%	8.2µM*	17%	-6%	i
CCCN(CCC)CCNC(=O)c1cc2c(-c3ccccc3F)nn(C)c2s1	?	94%	?	?	-24%	i
O=S(=O)(c1ccc2nc(COc3ccc(Cl)cc3Cl)[nH]c2c1)N1CCOCC1	?	-2%	?	21%	?	i
COc1ccc(C)cc1NC(=O)C1CCCN(c2ncnc3onc(C)c23)C1 (configuration not stated)	·	·	i	·	·	i
CCOC(=O)c1c(C)[nH]c(-c2csc(C)n2)c1C	-18%	2%	?	-2%	0%	i
O=C(CCl)Nc1ccc(Oc2cnc3ccccc3n2)cc1	7.1µM*	?	15µM*	?	?	6.5µM*
SMILES	HT1080 IDH1KD tx	MCF10A rerep	KB-V1 MDR tox	SW480 rereplic	HT1080-NT tox	KB-3-1 tox
CC(C)c1ccccc1NC(=O)Cn1c(-c2ccccc2Cl)nc2ccccc21	-8%	-1%	?	28%	-9%	i
CCN(CC)C(=O)CSc1ncccc1-c1nc2ccccc2[nH]1	0%	-2%	i	9%	8%	i
CCN(CC)c1ccc(/C=C/c2ccnc3ccccc23)cc1	·	·	i	·	·	?
CC(=O)/C=C/n1c(=S)oc2ccccc21	5.2µM*	3.3µM*	16µM*	4%	5.2µM*	?
O=C(O)Cc1sc(Nc2ccccc2)nc1-c1cccs1	3%	23µM*	i	?	-1%	i
Cc1cccc(NC(=O)c2cccc(Cn3cc(Br)c([N+](=O)[O-])n3)c2)c1C	-11%	-4%	12µM*	-2%	-27%	?
O=C(CN(C1CCCCC1)S(=O)(=O)c1ccc(F)cc1)NCc1ccncc1	15%	-11%	8.2µM*	-4%	3%	i
Nc1ccccc1C(=O)/C=C/c1ccc2c(c1)OCO2	-20%	?	?	18µM*	-22%	i
CN(C)S(=O)(=O)c1cccc(NC(=O)CSc2nnnn2-c2ccccc2)c1	-3%	6%	10µM*	-37%	?	i
CCC(C)c1ccccc1NC(=O)c1cc2cccc([N+](=O)[O-])c2[nH]1 (configuration not stated)	16µM*	?	i	5%	?	i
Cc1[nH]nc2c1-c1nc3ccccc3nc1C(C)(C)C2	-22%	?	18µM*	?	-19%	?
COc1ccc(Cl)cc1NC(=O)c1cc(-c2ccccc2O)n[nH]1	-3%	11%	?	-108%	-2%	i
CCN(CC)CCn1c2c(c(SCC(=O)Nc3ccc(C)c(F)c3)nc1=O)CCCC2	-16%	0%	i	-11%	-7%	?
COc1cc(C2CC(=O)Nc3n[nH]c(-c4ccccc4)c32)cc(OC)c1OC (configuration not stated)	?	?	i	?	?	21µM*
COc1cc(OCc2ccccc2)c(C(=O)/C=C/c2ccc3c(c2)OCO3)c(OC)c1OC	?	15µM*	?	?	-30%	?
CN1CCN(C(=S)Nc2ccc([N+](=O)[O-])cc2)CC1	-12%	8%	i	-3%	-12%	i
C[C@H]1CN([C@@H](C)CO)C(=O)CCCn2nncc2CO[C@@H]1CN(C)C(=O)Nc1ccnc(N2CCOCC2)c1	15%	·	i	·	12%	i
